Y pestis TopoI: Y. pestis Topo-I inhibition via cleavage products; 360,000 tested, 0.064% active; Y. pestis Topo-I cleavage product accumulation, plate reader; activity, % at 10 µM; AID 504884; in the data active = activity above about 50%, passing the limit was not always enough
PrPC surface inh: cell surface PrPC inhibition, primary TR-FRET screen. P04156. TR-FRET read-out. inhibition, % at 13.8 µM. 370,000 tested, 0.43% active; in the data active = inhibition above about 24%
BH1578 lux ind: inducers of Vibrio cholerae quorum light production without autoinducers. 350,000 tested, 0.16% active. V. cholerae BH1578 lux reporter, luminescence, 6 h. activation, % at 18.7 µM; in the data active = activation mostly above about 9.7%, no sharp cut-off
CCHF vOTU inh-1: CCHFV vOTU protease inhibition; Pep-AMC fluorescence; inhibition, % at 11.5 µM; 370,000 tested, 0.55% active
CCHF vOTU inh-2: confirmation of CCHF virus vOTU protease inhibitors; shares compounds with CCHF vOTU inh-1; Recombinant CCHFV vOTU, Pep-AMC fluorescence; inhibition, % at 11.5 µM; 1,900 tested, 17% active; AID 686976
Hits are given with their value; – = inactive; · = no result given. Only some compounds are listed: those with a hit (about 1.1% of all), similar ones and a draw of the others. Rule as the data show it, unless noted: active = inhibition above about 30%; inactive = the rest.

SMILES	Y pestis TopoI	PrPC surface inh	BH1578 lux ind	CCHF vOTU inh-1	CCHF vOTU inh-2
O=C(CCN1C(=O)/C(=C/c2ccco2)SC1=S)Nc1ccc(C(=O)O)c(O)c1	–	–	–	–	·
COC(=O)[C@@]12C[C@@H](CC(=O)NCc3ccc(OC)c(OC)c3)C(=O)N(Cc3ccco3)C1=CCC(C)(C)C2	·	–	·	36.9	–
CCCCCCCCCCOC(=O)Cn1c(COc2ccc(Cl)cc2)[n+](C)c2ccccc21	–	–	–	45.8	56.3
Cc1ccccc1-n1c(/C=C/c2ccccn2)nc2ccccc2c1=O	–	–	–	32	–
CCCc1c(-c2cccc(F)c2)ncn1Cc1ccccc1OC	·	–	·	37	–
OC(c1ccc(Cl)c(Cl)c1)c1ncc(-c2ccccc2C(F)(F)F)[nH]1 (stereo not drawn)	–	–	–	34.1	–
CCC(C)n1cnc2c(c1=O)c1nc3ccccc3nc1n2Cc1ccc(OC)cc1 (stereo not drawn)	–	–	–	–	·
CCCCOc1ccc(C(=O)N/C(=C/C=C/c2ccccc2)C(=O)NC)cc1	–	–	–	31	–
CCCCCCCCN1C(=O)[C@@H](CC(=O)NCc2ccc(C)o2)C[C@@]2(C(=O)OC)C1=C[C@H](C1CCCC1)O[C@@H]2C	·	–	·	30	–
NS(=O)(=O)c1ccc2c(c1)C(=NO)c1cc(S(N)(=O)=O)ccc1-2	–	–	–	–	·
CC1=NN(c2ccc(F)cc2)C(=O)C1C(c1cccc(O)c1)c1c(C)[nH]n(-c2ccc(F)cc2)c1=O (stereo not drawn)	–	–	–	66	–
CC(C)CC(=O)CN1C(=O)C2(OCCO2)c2ccccc21	–	–	–	–	·
COCCOc1ccc(C(F)(F)F)cc1NC(=O)CN1C(=O)NC(C)(c2ccc3c(c2)OCO3)C1=O (stereo not drawn)	–	–	–	31	–
CCC(C)(C)C1CCC2(CC1)NC(=O)N(CC(=O)NCCCc1ccccc1)C2=O (stereo not drawn)	–	–	–	–	·
O=C1CC(N2CCN(c3ccccn3)CC2)C(=O)N1CC(c1ccccc1)c1ccccc1 (stereo not drawn)	–	–	–	38	–
CN1CCC/C1=C/C=C1\SC(=S)NC1=O	–	–	–	40.2	33.3
Cc1c(N=C2C=CC(=O)c3ccccc32)c(=O)n(-c2ccccc2)n1C	–	–	–	90	–
Cc1c(C2Nc3ccccc3C(=O)N2O)cnn1C (stereo not drawn)	–	–	–	–	·
CCC(=O)Nc1ccc(N2CCN(Cc3ccccc3)CC2)cc1	–	–	–	–	·
COc1ccc(NC(=O)Nc2ccc(O)c3ccccc23)cc1	·	–	·	82.1	–
COC(=O)c1ccc(N=NNc2ccc(C(=O)OC)cc2)cc1	–	–	–	33.1	–
COc1ccccc1C(=O)NC(=O)COC(=O)CNC(=O)c1ccc(Cl)cc1Cl	–	–	–	–	·
Cc1noc(C)c1C(=O)OCC(=O)Nc1ccc(N2CCOCC2)cc1	–	–	–	32	–
CCCCCNC(=O)C(c1ccc(C(F)(F)F)cc1)n1c(=O)c(-c2ccco2)nc2ccccc21 (stereo not drawn)	·	–	·	30.7	–
COc1ccccc1CC(=O)O/N=C(\N)c1ccccn1	–	–	–	–	·
SMILES	Y pestis TopoI	PrPC surface inh	BH1578 lux ind	CCHF vOTU inh-1	CCHF vOTU inh-2
CCC(=NCC1CCCO1)c1c(O)n(-c2ccccc2)c(=O)[nH]c1=O (stereo not drawn)	–	–	–	–	·
COC(=O)[C@@]12C[C@@H](CC(=O)NCc3ccc(OC)c(OC)c3)C(=O)N(CCc3ccc(OC)c(OC)c3)C1=CCC(C)(C)C2	·	–	·	30.5	–
Cc1cccc(-n2ncc3c(N)ncnc32)c1	–	–	–	30.4	–
O=C1C(=Cc2ccc(Cl)cc2)Cc2ccccc21	·	–	·	–	·
CCc1c(C)nc2c(C)cccc2c1SCCC#N	–	–	–	32.5	–
Cc1cccc(NC(=O)c2sc3nc4c(c(-c5cccs5)c3c2N)CN(C)CC4)c1	–	–	–	30	48
O=c1c(O)c(-c2ccc(O)c(O)c2)oc2cc(O)cc(O)c12	–	–	–	32	–
COc1ccc(C2(C)NC(=O)N(CC(=O)Nc3ccc4c(c3)OCO4)C2=O)cc1OC (stereo not drawn)	–	–	–	–	·
CCOc1cc(/C=C2/NC(=O)N(Cc3ccccc3F)C2=O)ccc1O	–	–	–	–	·
Cc1cccc(NC(=S)NCC(c2ccccc2)N(C)C)c1 (stereo not drawn)	–	–	–	–	·
CCOc1cc(-c2cc(-c3ccc(C)o3)nc(N)c2C#N)ccc1O	–	–	–	–	·

Bioassay records deposited in PubChem by several laboratories.
